Compound activity (PubChem BioAssay)
In the library only some 3.5% were active in any assay of this set; here they are far more common.
MITF primary: human MITF inhibition, primary screen; AlphaScreen MITF homodimerization, bead proximity signal; inhibition, % at 2.6 µM; hit rate 0.91% among 650,000; in the data active = inhibition above about 50%;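 also: 0% = vehicle wells with protein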
Target sequence (O75030 whole entry, looked up): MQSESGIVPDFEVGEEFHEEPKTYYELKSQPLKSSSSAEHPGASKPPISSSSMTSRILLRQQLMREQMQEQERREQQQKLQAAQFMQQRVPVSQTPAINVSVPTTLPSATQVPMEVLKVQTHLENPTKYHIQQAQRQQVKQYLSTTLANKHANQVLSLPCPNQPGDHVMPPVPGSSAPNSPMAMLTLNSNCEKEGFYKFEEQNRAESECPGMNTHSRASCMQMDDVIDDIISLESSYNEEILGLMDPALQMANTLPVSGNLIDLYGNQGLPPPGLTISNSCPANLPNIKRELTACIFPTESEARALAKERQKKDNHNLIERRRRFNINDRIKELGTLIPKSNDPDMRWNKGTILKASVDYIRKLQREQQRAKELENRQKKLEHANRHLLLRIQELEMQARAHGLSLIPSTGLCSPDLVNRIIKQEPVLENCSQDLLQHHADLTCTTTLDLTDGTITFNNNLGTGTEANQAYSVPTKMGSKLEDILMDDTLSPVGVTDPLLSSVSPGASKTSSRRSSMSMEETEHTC
TEAD-YAP block: TEAD-YAP interaction inhibition; HEK-TIYL cells, TEAD-Gal4/YAP UAS-luciferase luminescence; inhibition, % at 9.12 µM; hit rate 1.4% among 640,000; in the data active = inhibition above about 32%;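 also: 0% = median of test compound wells and 100% = reference inhibitor wells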
GPR151 activ: human GPR151 activation; Q8TDV0; PathHunter beta-arrestin GPR151 cells, luminescence; activation, % at 11.2 µM; hit rate 1% among 650,000; AID 1508602; in the data active = activation above about 4.9%;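 also: 0% = median of compound wells and 100% = cells with positive control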
FBW7 act: activators of human E3 ligase FBW7; Q969H0; AlphaScreen FBW7–phospho-cyclin E peptide binding, activator screen; normalized activity (activation), % at 26.1 µM; hit rate 0.13% among 650,000; in the data active = normalized activity above about 1.9%;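 also: purified mutant Fbw7 with reduced substrate affinity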
An asterisk follows results filed as active; ! = a repeat was not active.

SMILES	MITF primary	TEAD-YAP block	GPR151 activ	FBW7 act
O=C(NCC1CCCN(Cc2cccnc2)C1)C1(c2ccc(Cl)cc2)CC1 (stereo not drawn)	-11	-1	-1	0
COc1cccc(C2C=C(c3cccc(Br)c3)Nc3ncnn32)c1 (stereo not drawn)	25	39*	1	0
CC1=C(C(=O)Nc2ccc(F)cc2)C(c2ccc(Cl)cc2Cl)NC(=O)N1 (stereo not drawn)	-3	-3	0	0
COc1ccc(S(=O)(=O)Nc2cccc(-c3ccc(N4CCCCC4)nn3)c2)cc1C	-10	46*	-3	0
CO/N=C(\C(=O)N[C@@H]1C(=O)N2C(C(=O)O)=C(CSc3nc(=O)c(=O)[nH]n3C)CSC12)c1csc(N)n1 (stereo partly drawn)	12	3	4	0
CC(=O)CN1C(=O)C(=O)c2cc(Br)ccc21	24	10	0	0
CC(C)(C)OC(=O)N/N=C/c1cccc(O)c1	3	84*	-4	0
COc1ccc(NCC(=O)N/N=C(C)/C=C/C2C(C)=CCCC2(C)C)cc1 (stereo not drawn)	4	-2	0	0
CC(C)CNC(=O)c1ccc([N+](=O)[O-])cc1Cl	-4	-3	1	0
Cn1nnnc1Sc1ccc([N+](=O)[O-])c2cnccc12	-9	35*	0	0
CCOc1ccc(C(C)NC(=O)c2cccc(C)c2)cc1 (stereo not drawn)	-5	0	0	0
CCNC(=S)N1CCN(c2cc(Cl)ccc2C)CC1	7	21	-1	1
O=C(CSc1nnc2ccc(-c3ccc(Cl)cc3)nn12)N1CCCc2ccccc21	5	-3	0	0
Nc1ccc(-c2cnc3c(Nc4ccccc4)nccn23)cc1	7	53*	-3	0
O=C(Oc1ccc2c(c1)OCO2)C1CCCCN1S(=O)(=O)c1ccccc1 (stereo not drawn)	7	5	-1	0
CCNC(=O)c1ccc(CN2CCN(c3ccccc3)CC2)cc1	-14	-1	-1	0
O=C(COc1ccccc1[N+](=O)[O-])OCC(=O)c1ccc[nH]1	-1	-3	-2	0
COC(=O)c1ccc(NC(=O)CSc2ncn[nH]2)cc1	6	-9	-4	2.4*
CC1CN(Cc2ccc(Cl)cc2)CC(C)O1 (stereo not drawn)	37	0	1	0
COc1ccc(Cl)cc1C(=O)On1c(-c2ccc(Br)cc2)nc2ccccc2c1=O	7	7	0	3.2*
C/C=C/C(=O)Nc1ccc(-c2ccc(NC(=O)/C=C/C)c(OC)c2)cc1OC	8	61*	0	1
COc1ccc(/C=C2\SC(=Nc3cccc(C)c3C)NC2=O)c(OC)c1	4	6	1	0
COc1ccc(C2SCCN2S(=O)(=O)c2ccc(NC(C)=O)cc2)cc1OC (stereo not drawn)	14	2	-1	1.9*
CCOC(=O)c1cnc2c(OC)cccc2c1NCc1ccco1	-5	46*	-1	0
Cc1ccccc1C=Nc1ccccc1C(N)=O	-14	49*	0	0
SMILES	MITF primary	TEAD-YAP block	GPR151 activ	FBW7 act
C=CCN(C)C(=O)c1cnc2scc(C)n2c1=O	11	4	-1	0
COc1cccc(CC2(CO)CCN(C(=O)/C=C/C(C)C)CC2)c1	-4	-7	0	0
CCOc1ccc(S(=O)(=O)N(CC(=O)NC2CC3CCC2C3)c2ccc(F)cc2)cc1 (stereo not drawn)	2	-1	-1	0
Cn1nc(CC(=O)Nc2ccc(F)cc2F)c2ccccc2c1=O	1	34*	-1	0
Cc1ccccc1-n1nnnc1Sc1ccc([N+](=O)[O-])c2cnccc12	-7	44*	1	0
CC[n+]1c(/C=C2\Sc3ccccc3N2CCO)ccc2cc(OC)ccc21	3	70*	2	-1
CCOc1ccc(NC(=O)CSc2nc3ccccc3c(=O)n2NC(=O)c2ccc(OC)cc2)cc1	7	54*	2	0
CCN(CC)c1ccc(C(=O)NCCO)cc1	14	-9	0	0
CCOC(=O)c1sc(NC(=O)C(CC)Sc2nnnn2-c2ccccc2)nc1C (stereo not drawn)	9	8	0	1
O=C(Nc1ccccc1NC(=O)c1cc2ccccc2o1)c1ccccn1	-3	-4	0	0
O=C(NC(=S)NNC(=O)c1cc2ccccc2cc1O)c1ccco1	14	35*	-1	0
CCOC(=O)C1=C(C)NC(C)=C(C(=O)OCC)C1c1ccccc1F	17	5	-1	2.1*
Cc1cccc(C(=O)Nc2sc3c(c2C(N)=O)CCCC3)c1	2	52*	-3	0
COc1ccc(CCNC(=O)CCn2c(=S)[nH]c3ccsc3c2=O)cc1OC	5	3	4	0
Cc1ccc(C(=O)/C=C/Nc2ccc(Br)cc2F)o1	6	77*	0	0
COc1cc(Nc2ncc(C)c(Nc3ccccc3)n2)cc(OC)c1OC	-3	34*	4	0
COc1ccccc1NC(=O)c1ccc(SCC(=O)NCCC2=CCCCC2)c([N+](=O)[O-])c1	0	-5	1	0
Cn1c(SCC2CCCCO2)nnc1-c1ccccc1 (stereo not drawn)	-6	-33	0	0
O=C(ONc1cnc2ccccc2c1)c1ccco1	14	31	-6	0
Cc1ccc(NC(=O)COC(=O)/C(C#N)=C/c2ccccc2)c(Br)c1	19	5	0	0
COCCNCCCCOc1ccc2ccccc2c1Br	22	-12	-1	0
CCN1/C(=C/c2ccc3cc(C)ccc3[n+]2C)Sc2ccccc21	23	76*	2	0
COc1ccc(S(=O)(=O)N2c3cc(C)ccc3C(C)=CC2(C)C)cc1	6	63*	1	0
COc1ccccc1N1CCN(CC(O)COc2cccc3ccccc23)CC1 (stereo not drawn)	12	38*!	0	0
C=CCN1C(=O)C(=O)c2cc(Br)ccc21	16	62*	0	0
SMILES	MITF primary	TEAD-YAP block	GPR151 activ	FBW7 act
CS(=O)(=O)N(CC(=O)N/N=C/c1cc(Cl)cc(Cl)c1O)c1ccccc1	8	58*	1	0
Cc1nnc(SCc2cnc(-c3ccc(C(C)C)cc3)s2)n1C	9	58*	1	0
Cc1onc(-c2ccccc2)c1C(=O)Nc1ncc([N+](=O)[O-])s1	-2	38*	1	0
COC(=O)c1ccc(NC(=O)CSc2nnc(-c3c[nH]c4ccccc34)n2C)cc1	0	9	-1	0
CCCCOc1ccc(C2=N/C(=C\c3ccc(Br)cc3)C(=O)N2c2cccc(Cl)c2C)cc1	1	-1	0	0
Cc1csc(NC(=O)C(Cc2c[nH]c3ccccc23)NC(=O)OC(C)(C)C)n1 (stereo not drawn)	12	41*	-1	0
